# In article PMC10668032, “Altered binding affinity of SIX1-Q177R correlates with enhanced WNT5A and WNT pathway effector expression in Wilms tumor”:
# Over roughly 33,000 sequences, “e-score” has its median near -0.05; the highest 2% begin near 0.38. Only a selection was taken, and the highest values are over-represented in it overall.
# Target: T1, SIX1-Q177R homeodomain (human, UniProt Q15475 108-198, Q177R)
# T1 sequence: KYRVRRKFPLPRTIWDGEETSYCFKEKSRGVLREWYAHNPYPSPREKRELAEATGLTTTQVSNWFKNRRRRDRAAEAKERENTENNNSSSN
# Test: universal protein binding microarray; Universal all-10-mer PBM (8x60K, AMADID 030236), 300 nM GST-tagged protein, Alexa Fluor 488 anti-GST; buffer, salt, pH and temperature not stated (as in Berger); high values mean tight binding
# Details: protein: ivt; tags: N-terminal GST; dsDNA, one strand shown
# Method in brief: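 Duplicate protein binding microarrays (universal 'all 10-mer', 8×60K format) were incubated with GST-tagged homeodomains at 300 nM final concentration. Binding was quantified as 8-mer E-scores with the Universal PBM Analysis Suite.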
row,Sequence,binding signal [E-score]
1,CACCTTAA,0.172 ± 0.0487
2,ACCACGGA,0.178 ± 0.0145
3,CGTGCACG,0.17 ± 0.0561
4,AACACGAC,0.373 ± 0.0147
5,AAACACCG,0.4654 ± 0.00275
6,GGTGTCGA,0.4869 ± 0.00312
7,ACCCGAAC,0.173 ± 0.0027
8,ACACTCTA,0.367 ± 0.0161
9,CACACGCC,0.252 ± 0.0122
10,GACTCCCC,0.161 ± 0.0189
11,CCGGGGAA,0.18 ± 0.0043
12,AGGGTAAG,0.152 ± 0.023
13,ACACTATC,0.342 ± 0.0149
14,CACGGGAC,0.163 ± 0.0415
15,GGATCCGA,0.217 ± 0.0131
16,ACACCACC,0.4809 ± 0.000976
17,AACACTAG,0.357 ± 0.0233
18,ACCCCATA,0.249 ± 0.00713
19,TACCAACA,0.167 ± 0.0345
20,ACCCCAGG,0.249 ± 0.0168
21,CCGGTGTC,0.4894 ± 0.00404
22,TGTGTGAA,0.187 ± 0.0245

row,Sequence,binding signal [E-score]
1,GTGTAGAA,0.427 ± 0.0121
2,ACACACAA,0.244 ± 0.0667
3,CTCGCCCC,0.173 ± 0.0101
4,TCGGTGCA,0.232 ± 0.0114
5,GGTGTGTA,0.411 ± 0.0106
6,CACCCTCG,0.349 ± 0.0215
7,CCCTACCC,0.185 ± 0.00683
8,AAACACAC,0.344 ± 0.0104
9,GTGTAAAA,0.401 ± 0.049
10,GGGGACAC,0.41 ± 0.0266
11,AACCCCAT,0.169 ± 0.00626
12,GTGTCAAA,0.4527 ± 0.00139
13,GGAGTACC,0.218 ± 0.0355
14,AACCACAC,0.281 ± 0.0163
15,CGACACAC,0.345 ± 0.0318
16,CATCAGCG,0.153 ± 0.0322
17,GACACCCA,0.479 ± 0.00732
18,ACCCCTAC,0.294 ± 0.0164
19,CCTTTACA,0.242 ± 0.0698
20,GGATACTA,0.152 ± 0.0189
21,CCGGGTAA,0.177 ± 0.0166
22,GTGACACA,0.333 ± 0.0417

row,Sequence,binding signal [E-score]
1,ACCCCGAA,0.228 ± 0.0524
2,AAAGTGTC,0.36 ± 0.0233
3,CTGCCCGC,0.163 ± 0.0123
4,CGAACACA,0.215 ± 0.0469
5,CCCCGAAA,0.168 ± 0.0462
6,CCACCCCG,0.246 ± 0.0156
7,GCGTGTAC,0.4393 ± 0.000926
8,CTGAACCC,0.187 ± 0.0441
9,AAGACCCC,0.172 ± 0.0514
10,CGACGCGA,0.151 ± 0.0242
11,AAGGTGTA,0.461 ± 0.0153
12,GCACCCAC,0.194 ± 0.0207
13,ACGTGTTA,0.352 ± 0.0237
14,ACCGGGGG,0.238 ± 0.00986
15,CCAGCTGG,0.263 ± 0.0674
16,GTATGATA,0.18 ± 0.0375
17,CCGGGTCA,0.285 ± 0.0196
18,CCGCCACA,0.282 ± 0.0124
19,CCCCCTCA,0.223 ± 0.0246
20,TGTCTAAA,0.199 ± 0.0261
21,ATACCCAG,0.274 ± 0.0157
22,GCGTAACA,0.199 ± 0.0107

row,Sequence,binding signal [E-score]
1,ACGGTGTA,0.4693 ± 0.00139
2,AACGTACA,0.185 ± 0.0191
3,AAGGGATC,0.194 ± 0.0447
4,ACCCGCCC,0.243 ± 0.0168
5,ACACCGAC,0.475 ± 0.00507
6,CACACTAA,0.204 ± 0.0117
7,CGAACACC,0.4736 ± 0.00203
8,CGGGATAC,0.281 ± 0.0031
9,AGTTACAC,0.449 ± 0.0313
10,CACGACGC,0.151 ± 0.0468
11,CACACGAG,0.238 ± 0.00672
12,GACGACCC,0.158 ± 0.0499
13,CACGACCG,0.225 ± 0.0274
14,ACCCCCAC,0.282 ± 0.0258
15,CCCTCACG,0.165 ± 0.0328
16,TGTTGAAA,0.219 ± 0.0411
17,GGCTACGA,0.196 ± 0.00863
18,CCGGTGCG,0.179 ± 0.0475
19,CGGACACC,0.48 ± 0.00522
20,ATACTCCG,0.195 ± 0.0283
21,GGAGAATA,0.193 ± 0.0325
22,GACACGCC,0.4444 ± 0.00225

row,Sequence,binding signal [E-score]
1,GTGTGCGA,0.173 ± 0.0312
2,ACACGCAA,0.3952 ± 0.00317
3,ACCCCAGT,0.27 ± 0.0137
4,GTGTGTTA,0.298 ± 0.00829
5,CCTTGACA,0.253 ± 0.00743
6,ACCACTAC,0.178 ± 0.00318
7,TCGGGTCA,0.197 ± 0.0386
8,GCGGAGTA,0.241 ± 0.0385
9,CCCCCTGC,0.156 ± 0.0255
10,GGTGTTAA,0.475 ± 0.00681
11,GATACACC,0.469 ± 0.00549
12,TCGACACA,0.188 ± 0.0429
13,AAGTAGTG,0.27 ± 0.0294
14,AAGTGGTG,0.337 ± 0.0139
15,CAGTCGGG,0.196 ± 0.029
16,CTGACACC,0.4913 ± 0.00298
17,ACGGTGCG,0.167 ± 0.0105
18,CCCCGTCG,0.161 ± 0.0244
19,ATAATACA,0.166 ± 0.023
20,ACTCCTCC,0.213 ± 0.0626
21,AATCCACA,0.155 ± 0.0214
